# From the supplement of paper PMC10515830
# Counter-ions that a name gives are not always drawn.
# What was measured:
# Conditions in all cases: 10 µM; exposure time 6 h
# [1] = tested on: Danio rerio larvae (5 dpf); test: difference in excitability vs DMSO (percentage points); higher = more excitable than DMSO
# How it was run: (§1)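 Library compounds were tested at 10 µM final in 100 µL egg water on wild-type 5 dpf zebrafish larvae in 96-well plates for 6 h, with 48 larvae per compound. After 3 h, plates at 28.5 ℃ were imaged every 6 s during a 3-h run of moving lines and 100 ms, 400Hz tones. Behaviours were quantified by Z-LaP Tracker and reported as the compound mean less the vehicle control mean, in percentage points.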
# [2] = tested on: Danio rerio larvae (5 dpf); test: difference in startle response vs DMSO (percentage points); higher = stronger startle than DMSO
# How it was run: as §1
# [3] = tested on: Danio rerio larvae (5 dpf); test: difference in activity during first hour vs DMSO (percentage points); higher = more activity than DMSO
# How it was run: as §1
# [4] = tested on: Danio rerio larvae (5 dpf); test: difference in habituation to acoustic stimuli vs DMSO (percentage points); higher = more habituation than DMSO
# How it was run: as §1
# [5] = tested on: Danio rerio larvae (5 dpf); test: difference in combined optomotor response to red, green and blue moving lines vs DMSO (percentage points); higher = stronger optomotor response than DMSO
# How it was run: as §1
SMILES,difference in excitability [1],difference in startle response [2],difference in activity during first hour [3],difference in habituation to acoustic stimuli [4],difference [5]
COc1cc(NC(C)CCCN)c2ncccc2c1 (stereo not given) [Primaquine (phosphate)],23.1,-5.2,2.45,-4.94,-0.724
CCCCCCCC(=O)N[C@H](CN1CCCC1)[C@H](O)c1ccc2c(c1)OCCO2 [Eliglustat (hemitartrate)],10.1,-3.5,7.49,7.96,7.51
C[C@@H](CN1CC(=O)NC(=O)C1)N1CC(=O)NC(=O)C1 [Dexrazoxane],5.16,0.825,-0.0194,3.65,4.12
CN(C)c1ccc(O)c2c1C[C@H]1C[C@H]3[C@H](N(C)C)C(O)=C(C(N)=O)C(=O)[C@@]3(O)C(O)=C1C2=O [Minocycline (hydrochloride hydrate)],3.95,-2.06,13.3,8.03,-2.24
Cc1[nH]cnc1CN1CCc2c(c3ccccc3n2C)C1=O [Alosetron (hydrochloride)],-3.91,3.08,8.78,3.46,8.63
Cc1cc(C(C)(C)C)c(O)c(C)c1CC1=NCCN1 [Oxymetazoline (hydrochloride)],2.23,-0.966,-13.2,6.77,0.729
Cc1cc2c(s1)Nc1ccccc1N=C2N1CCN(C)CC1 [Olanzapine],26.1,-4.9,8.52,-8.45,4.38
CC1(C)S[C@@H]2[C@H](NC(=O)[C@H](N)c3ccc(O)cc3)C(=O)N2[C@H]1C(=O)O [Amoxicillin (hydrate)],2.37,8.42,13.1,5.1,8.79
COc1ccccc1OCCNCC(O)COc1cccc2[nH]c3ccccc3c12 (stereo not given) [Carvedilol],21.2,2.07,-3.13,0.913,3.65
C[C@H]1O[C@H](O[C@H]2[C@H](O)[C@@H](O)[C@@H](O[C@H]3[C@H](O)[C@@H](O)C(O)O[C@@H]3CO)O[C@@H]2CO)[C@H](O)[C@@H](O)[C@@H]1N[C@H]1C=C(CO)[C@@H](O)[C@H](O)[C@H]1O (stereo not given in full) [Acarbose],11,-8.81,-0.68,-4.5,4.03
O=c1[nH]c2ccccc2n1CCN1CCN(c2cccc(C(F)(F)F)c2)CC1 [Flibanserin],17.7,11.6,9.81,-4.3,-0.569
O=C1CCc2cc(OCCCCc3nnnn3C3CCCCC3)ccc2N1 [Cilostazol],12.6,2.9,11.7,-4.79,0.57
Nc1ccc(O)c(C(=O)O)c1 [5-Aminosalicylic Acid],2.98,0.822,3.09,1.77,-0.0944
COc1cc(CNC(=O)CCCC/C=C/C(C)C)ccc1O [Capsaicin],12.5,8.06,-6.37,-0.624,5.27
FCOC(C(F)(F)F)C(F)(F)F [Sevoflurane],-1.7,2.93,0.0224,4.17,-3.43
CCc1c2c(nc3ccc(OC(=O)N4CCC(N5CCCCC5)CC4)cc13)-c1cc3c(c(=O)n1C2)COC(=O)[C@]3(O)CC [Irinotecan (hydrochloride hydrate)],13.5,-2.28,0.361,2.44,2.92
CC1(C)O[C@@H]2C[C@H]3[C@@H]4CCC5=CC(=O)CC[C@]5(C)[C@@]4(F)[C@@H](O)C[C@]3(C)[C@]2(C(=O)CCl)O1 [Halcinonide],-1.92,2.79,7.26,9.28,6.48
CC(=O)OCC(=O)[C@@]12OC(C)(C)O[C@@H]1C[C@H]1[C@@H]3C[C@H](F)C4=CC(=O)C=C[C@]4(C)[C@@]3(F)[C@@H](O)C[C@@]12C [Fluocinonide],0.338,2.99,-1.35,-2.83,0.257
CCCCCCOC(=O)CCC(=O)CN [Hexaminolevulinate (hydrochloride)],5.6,3.54,2.02,7.86,2.47
Clc1ccc2c(c1)C(N1CCNCC1)=Nc1ccccc1O2 [Amoxapine],6.07,-0.987,35.7,-1.72,12.4
Cc1c(O)c(=O)ccn1C [Deferiprone],4.23,-1.15,8.16,-1.01,10.8

SMILES,difference in excitability [1],difference in startle response [2],difference in activity during first hour [3],difference in habituation to acoustic stimuli [4],difference [5]
C=CC(=O)Nc1cc(Nc2nccc(-c3cn(C)c4ccccc34)n2)c(OC)cc1N(C)CCN(C)C,8.96,-2.41,-13.4,-6.69,2.87
O=C1C(O)=C([C@H]2CC[C@H](c3ccc(Cl)cc3)CC2)C(=O)c2ccccc21 [Atovaquone],-0.794,-0.517,-0.977,-6.16,-7.53
CCC1=C[C@@H]2CN(C1)Cc1c([nH]c3ccccc13)[C@@](C(=O)OC)(c1cc3c(cc1OC)N(C)[C@H]1[C@@](O)(C(=O)OC)[C@H](OC(C)=O)[C@]4(CC)C=CCN5CC[C@]31[C@@H]54)C2 [Vinorelbine (tartrate)],11.6,-5.75,3.25,-2.19,-4.51
C#C[C@]1(O)CC[C@H]2[C@@H]3CCC4=CC(=O)CC[C@@H]4[C@H]3CC[C@@]21CC [Levonorgestrel],2.02,-3.01,-12.7,-0.397,3.05
COc1cc2/c(=N/c3ccc(Br)cc3F)nc[nH]c2cc1OCC1CCN(C)CC1 [Vandetanib],12.1,-1.93,-4.76,5.41,6.09
Cc1ncc([N+](=O)[O-])n1CCO [Metronidazole],5.42,1.25,-3.64,-2.4,7.32
CC(C)CN(C[C@@H](OP(=O)(O)O)[C@H](Cc1ccccc1)NC(=O)O[C@H]1CCOC1)S(=O)(=O)c1ccc(N)cc1 [Fosamprenavir (calcium salt)],0.179,4.76,22.4,-2.19,5.16
COC(=O)C1=C(C)NC(C)=C(C(=O)OCCN(C)Cc2ccccc2)C1c1cccc([N+](=O)[O-])c1 (stereo not given) [Nicardipine (hydrochloride)],7.46,-1.35,14.3,-16.5,-6.14
C[N+]1(C)[C@@H]2CC[C@H]1C[C@@H](OC(=O)C(O)c1ccccc1)C2 (stereo not given in full) [Methylhomatropine (bromide)],5.63,0.325,2.46,1.2,-3.01
CO[C@H]1O[C@@H]2O[C@@]3(C)CC[C@H]4[C@H](C)CC[C@@H]([C@H]1C)[C@@]24OO3 [Artemether],17.2,3.03,-1.53,3.23,7.61
NC(=O)C(c1ccccc1)(c1ccccc1)[C@@H]1CCN(CCc2ccc3c(c2)CCO3)C1 [Darifenacin (hydrobromide)],15.5,-9.95,-4.6,-3.27,-6.74
CC1=NN(c2ccc(C)c(C)c2)C(=O)/C1=N\Nc1cccc(-c2cccc(C(=O)O)c2)c1O [Eltrombopag],19.6,-0.303,17.7,1.01,-0.694
CC1Cc2ccccc2N1NC(=O)c1ccc(Cl)c(S(N)(=O)=O)c1 (stereo not given) [Indapamide],4.58,1.23,7.09,-1.64,1.06
N=C(N)NCCC[C@@H](NC(=O)[C@@H]1CCCN1C(=O)[C@@H]1CSSCCC(=O)N[C@@H](Cc2ccc(O)cc2)C(=O)N[C@@H](Cc2ccccc2)C(=O)N[C@@H](CCC(N)=O)C(=O)N[C@@H](CC(N)=O)C(=O)N1)C(=O)NCC(N)=O [Desmopressin (trifluoroacetate salt)],0.805,-0.652,28.8,-4.29,5.42
C#C[C@]1(O)CC[C@H]2[C@@H]3CCC4=CCCC[C@@H]4[C@H]3C(=C)C[C@@]21CC [Desogestrel],16.3,-10.3,30.8,-6.42,-15.3
COc1cc2c(cc1OC)C(=O)C(CC1CCN(Cc3ccccc3)CC1)C2 (stereo not given) [Donepezil],12,-0.487,-0.402,-0.748,-2.38
CNCC(O)c1ccc(OC(=O)C(C)(C)C)c(OC(=O)C(C)(C)C)c1 (stereo not given) [Dipivefrin (hydrochloride)],-3.61,-15.1,46.2,-2.07,2.48
COc1cc(Nc2ncc(F)c(Nc3ccc4c(n3)N(COP(=O)(O)O)C(=O)C(C)(C)O4)n2)cc(OC)c1OC [R788 (sodium salt)],4.23,4.11,7.65,-1.65,2.43
C=C1/C(=C\C=C2/CCC[C@]3(C)[C@@H]([C@H](C)/C=C/[C@H](C)C(C)C)CC[C@@H]23)C[C@@H](O)C[C@@H]1O [1-hydroxy Vitamin D2],1.72,-1.97,2.97,0.874,6.19
CCCCCCCCCC(=O)N[C@@H](Cc1c[nH]c2ccccc12)C(=O)N[C@H](CC(N)=O)C(=O)N[C@@H](CC(=O)O)C(=O)N[C@@H]1C(=O)NCC(=O)N[C@@H](CCCN)C(=O)N[C@@H](CC(=O)O)C(=O)N[C@H](C)C(=O)N[C@@H](CC(=O)O)C(=O)NCC(=O)N[C@H](CO)C(=O)N[C@@H]([C@H](C)CC(=O)O)C(=O)N[C@@H](CC(=O)c2ccccc2N)C(=O)O[C@@H]1C [Daptomycin],12,1.46,7.99,-6.5,6.83
